# HTT aggregate: inhibitors of mutant huntingtin aggregate formation in PC12 cells | 220,000 compounds, 1.1% hits | Potency, µM (series often up to 46.1 µM), actives largely listed as inhibitors | PC12 HttQ103-GFP aggregates, Acumen cytometry, 40 h; further: nearly all actives have a fitted effect of over 60% in size
#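 Ecdysone-promoter PC12 model expressing HTT exon 1 Q103 fused to GFP, induced by tebufenozide at 100 nM final. Compounds titrated; aggregates sized 1–25 µm scored on a 488 nm laser cytometer.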
# ALDH1A1 block: inhibitors of human aldehyde dehydrogenase 1A1 | P00352 | AID 1030 | Potency, µM (titrated, usually from 75.3 µM), most hits filed as inhibitors | Purified ALDH1A1, NADH fluorescence, propionaldehyde substrate | 220,000 compounds, 7.3% hits; active means well fitted inhibition curve with a large enough effect, not every such curve was filed as active; inconclusive means small, poorly fitted or top-dose-only effect, or another doubt; inactive means no such curve, though single readings can be large or run the other way
# IMPase cell inh: IMPase inhibition in cells | 120,000 tested, under 10 active | P97697 | AID 901 | CHO-M1 cells, IP1 accumulation, HTRF TR-FRET ratio | inhibition (IP1 accumulation), % at 46.1 µM; active means well fitted curve in the direction sought with a large enough effect in the signal ratio, not every such curve was filed as active; inconclusive means small, poorly fitted or top-dose-only effect, or a change in a side signal; inactive means no such curve, though single readings can be large or run the other way; the % refers to the signal ratio;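 further: cells stimulated with carbachol in lithium chloride buffer; higher means more IMPase inhibition seen as more IP1 and lower FRET ratio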
# Target sequence (P97697 whole entry, looked up): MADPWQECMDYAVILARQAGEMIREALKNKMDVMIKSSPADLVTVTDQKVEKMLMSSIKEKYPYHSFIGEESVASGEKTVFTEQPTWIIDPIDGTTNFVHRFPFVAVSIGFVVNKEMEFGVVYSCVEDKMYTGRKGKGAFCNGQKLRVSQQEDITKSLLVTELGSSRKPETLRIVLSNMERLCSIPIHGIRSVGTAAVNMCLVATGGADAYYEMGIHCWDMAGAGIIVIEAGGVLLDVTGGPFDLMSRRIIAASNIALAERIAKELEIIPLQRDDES
#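 Cellular IMPase inhibition is scored as a rise in cytosolic IP1, detected by competitive TR-FRET between d2-labelled IP1 and a europium anti-IP1 antibody. M1-expressing CHO cells were stimulated with carbachol for 30 min at 37C, with lithium (50 mM LiCl) present in the buffer.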
# IMPase Li inh: membrane-permeable IMPase blocker, potentiated with lithium; CHO-M1 cells, IP1 TR-FRET (IP-One), carbachol + lithium; 210,000 compounds, 0.35% hits; Potency, µM (highest dose often 59.4 µM), most hits filed as inhibitors; AID 1457;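 further: IP1 builds up when IMPase is blocked and the TR-FRET signal falls; nearly all actives have a fitted effect of over 50% in size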
#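 Steps: plate 2000 CHO-M1 cells per well and culture 16–30 h; add compound and lithium; incubate 30 min, 37C; add d2-IP1 tracer and Eu cryptate anti-IP1 antibody in lysis buffer; read after 10 min at room temperature.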
# HPGD inh: inhibitors of human 15-hydroxyprostaglandin dehydrogenase (HPGD); AID 894; 150,000 compounds, 4.3% hits; purified HPGD, NADH fluorescence kinetic, PGE2 substrate; P15428; Potency, µM, most hits filed as inhibitors; active means well fitted inhibition curve with a large enough effect, not every such curve was filed as active; inconclusive means small, poorly fitted or top-dose-only effect, or another doubt; inactive means no such curve, though single readings can be large or run the other way
# Target sequence (P15428 whole entry, looked up): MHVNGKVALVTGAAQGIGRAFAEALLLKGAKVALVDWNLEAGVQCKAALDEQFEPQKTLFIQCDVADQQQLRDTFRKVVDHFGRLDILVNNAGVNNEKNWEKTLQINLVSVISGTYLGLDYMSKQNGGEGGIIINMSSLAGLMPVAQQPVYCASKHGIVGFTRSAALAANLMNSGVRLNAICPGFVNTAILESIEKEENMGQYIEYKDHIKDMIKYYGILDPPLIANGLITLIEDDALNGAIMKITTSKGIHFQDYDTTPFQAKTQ
#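 20 nM HPGD preincubated 15 min at room temperature with compound in 50 mM Tris-HCl pH 8, 0.01% Tween 20. Started with 1 mM NAD+ and 30 uM prostaglandin E2; NADH fluorescence (360/450 nm) read 5 times over 30-s intervals, last minus first.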
# HTT cytoprotect: Huntington cell model cytoprotection by ATP luminescence; Potency, µM (doses to about 56.4 µM), most hits filed as activators; AID 1471; 230,000 compounds, 0.14% hits; PC12 HTT-Q103 induced, cytoprotection, ATP luminescence, 40 h; further: nearly all actives have a fitted effect of over 45% in size
#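 Cells were plated at 1500 per well in phenol red-free DMEM with 5% equine and 5% calf serum. Tebufenozide (100 nM final) and compounds were added, then ATPlite reagent, and luminescence was read.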
# A number is an active result; n = inactive; u = inconclusive; x = no result shown; ! = a repeat was not active; [ ] = remark or other dose. Only some compounds are listed: those with a hit (about 9.4% of all), similar ones and a draw of the others. Unless noted, the call rests on the fitted dose curve; in most records, active means well fitted curve in the direction sought with a large enough effect; inconclusive means small, poorly fitted or top-dose-only effect, or another doubt; inactive means no such curve, though single readings can be large; an effect the other way counts as inactive or inconclusive.
SMILES,HTT aggregate,ALDH1A1 block,IMPase cell inh,IMPase Li inh,HPGD inh,HTT cytoprotect
N#CC1=C(N)NC(SCC(=O)Nc2ccccc2)=C(C#N)C12CCCCC2,n,25µM,n,n,n,n[10 µM]
c1ccc(N2CCN(C3CCSC3)CC2)cc1 (stereo not drawn),n,18µM,n,n,n,n
COc1ccc(C2c3c(oc4ccccc4c3=O)C(=O)N2c2nc(C)c(C)s2)cc1 (stereo not drawn),x,x,n,x,x,x
CCc1ccccc1NC(=O)CC1CS(=O)(=O)CC1CC(=O)Nc1ccccc1CC (stereo not drawn),n,n,n,n,n,n[10 µM]
COC(=O)c1ccc(NC(=S)NNC(=O)c2ccccc2)cc1,n[9.22 µM],8.9µM,x,n,x,n[10 µM]
NS(=O)(=O)c1ccc(NS(=O)(=O)c2ccc(NC(=O)c3ccc(-c4ccccc4)cc3)cc2)cc1,n,n,n,n,n,n
CCNc1ncc2nc(-c3ccccc3)c(=O)n(CCc3ccccc3)c2n1,x,u,x,n,u,n
C[C@H](CN1c2ccccc2Sc2cccnc21)N(C)C,n,x,x,x,x,n
COc1ccc2c(c1)C(=O)[C@@H](OC(=O)NS(=O)(=O)c1ccc(F)cc1)[C@H](c1ccc(OC)c(Br)c1)O2,x,n,x,n,n,n
COC(=O)c1cc(C(=O)OC)cc(N2C(=O)CC(NNC(=O)c3ccc(C)cc3)C2=O)c1 (stereo not drawn),n,n,x,n,14.1µM,x
Cc1ccc(NC(=O)N2CCC(c3nc4c(nnn4Cc4cccc(Cl)c4)c(=O)[nH]3)CC2)cc1,n,n,n,n,2µM,n
O=C(CSc1nnc(-c2cccs2)n1-c1ccccc1)N1CCCC1,n,u,n,n,25.1µM,n
CCCCNC(=O)CCn1nc(-c2ccccc2)ccc1=O,n,n,n,n,n,n
COC(=O)[C@@H]1C=C[C@H](C)[C@H](CCOc2ccccc2)O1,x,n,x,n,n,n
Cc1ccc(-n2cccc2C(=S)N=P(N(C)C)(N(C)C)N(C)C)cc1,u,10µM,n,n,u,n[4.97 µM]
COc1ccc(NC(=O)c2sc(SCc3ccccc3)nc2N)cc1,25µM,13µM,n,n,u,n[10 µM]
CCOC(=O)C1CCCN(C(=O)c2ccc(Cl)c(S(=O)(=O)N3CCCCCC3)c2)C1 (stereo not drawn),n,u,x,n,x,n
CC#CCN1c2ccccc2[C@]23C[C@@H](C(=O)OC)N(S(=O)(=O)c4ccc(C(F)(F)F)cc4)C2=NC(C(=O)OC)=C(C(=O)OC)[C@H]13,x,n[13.5 µM],x,n,n,n[10 µM]
COc1ccc2c(c1)-c1nc(NC(=O)c3cc(OC)c(OC)c(OC)c3)sc1CC2,x,x,n,x,x,x
CC(C)Oc1ccc(C(=O)NC(=S)Nc2ccc(CN3CCOCC3)cc2)cc1,n,7.08µM,x,n,n,n[10 µM]
CCOC(=O)C1CCN(C(=O)c2ccc3c(c2)N=C(CC)c2cc(C)ccc2S3)CC1,x,x,n,x,x,x
CCOC(=O)CC(=O)CSc1ncnc2c1oc1ccccc12,n,n,u,8.9µM,14µM,n
CCC(=O)c1ccc(N2CCN(C(=O)c3ccccc3Br)CC2)c(F)c1,u,u,x,n,x,n
CCOC(=O)C1(CCCc2ccccc2)CCN(C(=O)C2=C(C)OCCO2)CC1,n[9.22 µM],3.16µM,x,n,x,n[10 µM]
O=C(O)C(=Cc1ccc(-c2ccccc2)cc1)C(=O)O,x,n[13.5 µM],x,n,n,n[10 µM]
SMILES,HTT aggregate,ALDH1A1 block,IMPase cell inh,IMPase Li inh,HPGD inh,HTT cytoprotect
CCOc1ccc(S(=O)(=O)NN=C2CCN(C(C)=O)CC2)cc1,n,7.94µM,x,n,x,n
Cn1c(=O)c2c(nc(N3CCOCC3)n2CC(=O)c2ccccc2)n(C)c1=O,n,n,n,n,n,n[0.074 µM]
O=C1C=C(NCCc2cc(Br)c(O)c(Br)c2)C(=O)c2ncccc21,x,1.58µM,x,n,n,n[10 µM]
CC(=O)c1ccc(NC(=O)C2CC(=O)N(Cc3ccccc3)C2)cc1 (stereo not drawn),n,14µM,n,n,n,n
CCOC(=O)c1c(-c2ccc(F)cc2)csc1NC(=O)C1CCCO1 (stereo not drawn),n[9.22 µM],11.2µM,x,n,x,n[10 µM]
Cc1ccnc(NC(=O)CCC(=O)N(CC(=O)NCc2ccccc2)Cc2cccs2)c1,n,16µM,x,n,x,u
Oc1nc(Nc2cccc(Cl)c2)sc1/C=C1\C=Nc2ccccc21,8.91µM,n,n,x,x,n[10 µM]
COc1ccc(-c2c(N)nnc3c2[nH]c2ccccc23)cc1OC,n,n,n,x,x,n
COc1ccc(S(=O)(=O)N(C)CC(=O)O)cc1C,x,n,x,x,n,x
CCCN(CCc1ccccc1)[C@H]1CCc2c(O)cccc2C1,x,x,n,x,x,n[1.9 µM]
O=C(CN1CCN(CC(=O)Nc2ccccc2Cl)CC1)Nc1ccc2c(c1)OCCO2,n,7.94µM,n,n,n,n
COCCNC(=O)c1cc(-c2cccnc2)nc2ccc(Br)cc12,n,n,n,11µM,n,n[10 µM]

# Screens from PubChem.
